Measured values from PubChem BioAssay AID1159580 (chemical genetic matrix, 2015).
In all, about 5,500 compounds went through this assay and about 2,000 (36%) were called active. Not shown: some 18% with an inconclusive outcome. No stated cut-off is given here; in the data, active means normalized growth mostly below about 0.91 (no sharp cut-off); inconclusive means no clear call, values can overlap the other calls; inactive means mostly above about 0.92. Some of the results follow.

Assay: chemical genetic growth profiling, strain panel (AID 1159580);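 further: tested at 20 µM; growth read once vehicle control cultures reached saturation at 30 °C; 1 = growth at the plate median or of vehicle wells; lower values mean less growth of the strain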
Settings: growth OD

Measured: normalized growth

CC[C@@H]1[C@@H](O)N2C3C[C@H]1C1C(O)[C@]4(C[C@@H]12)c1ccccc1N(C)[C@@H]34 (some centres not stated)
inactive: S. cerevisiae deletion strains, locus YJR075W, strain HOC1, hits give low values 0.986 | S. cerevisiae deletion strains, locus YKL009W, strain mrt4, hits give low values 1.02 | S. cerevisiae deletion strains, locus YKL068W, hits give low values 0.987 | S. cerevisiae deletion strains, locus YKL085W, strain MDH1 (second series), hits give low values 0.997 | S. cerevisiae deletion strains, locus YKL085W, strain MDH1, hits give low values 0.997 | S. cerevisiae deletion strains, locus YKL160W, strain elf1, hits give low values 1 | S. cerevisiae deletion strains, locus YKL190W, strain CNB1, hits give low values 0.989 | S. cerevisiae deletion strains, locus YKR001C, strain vps1, hits give low values 0.965 | S. cerevisiae deletion strains, locus YKR026C, strain gcn3, hits give low values 1.02 | S. cerevisiae deletion strains, locus YKR091W, strain srl3, hits give low values 1.03 | S. cerevisiae deletion strains, locus YLL001W, strain dnm1, hits give low values 1.02 | S. cerevisiae deletion strains, locus YLL026W, hits give low values 1 | S. cerevisiae deletion strains, locus YLL041C, strain sdh2, hits give low values 1.05 | S. cerevisiae deletion strains, locus YLR027C, strain aat2, hits give low values 1.02 | S. cerevisiae deletion strains, locus YLR039C, strain RIC1, hits give low values 0.985 | S. cerevisiae deletion strains, locus YLR058C, strain SHM2, hits give low values 0.992 | S. cerevisiae deletion strains, locus YLR102C, strain apc9, hits give low values 0.973 | S. cerevisiae deletion strains, locus YLR113W, strain HOG1, hits give low values 0.996 | S. cerevisiae deletion strains, locus YLR221C, strain rsa3, hits give low values 1.01 | S. cerevisiae deletion strains, locus YLR258W, strain gsy2, hits give low values 1.03 | S. cerevisiae deletion strains, locus YLR262C, strain YPT6 (second series), hits give low values 1.01 | S. cerevisiae deletion strains, locus YLR262C, strain YPT6, hits give low values 0.984 | S. cerevisiae deletion strains, locus YLR268W, strain sec22, hits give low values 0.935 | S. cerevisiae deletion strains, locus YLR320W, strain mms22, hits give low values 1.01 | S. cerevisiae deletion strains, locus YLR330W, strain CHS5, hits give low values 0.994 | S. cerevisiae deletion strains, locus YLR342W, strain FKS1 (second series), hits give low values 1.01 | S. cerevisiae deletion strains, locus YLR342W, strain FKS1, hits give low values 1.01 | S. cerevisiae deletion strains, locus YLR357W, strain rsc2, hits give low values 1.09 | S. cerevisiae deletion strains, locus YLR370C, strain arc18, hits give low values 1.03 | S. cerevisiae deletion strains, locus YLR371W, strain rom2, hits give low values 0.975 | S. cerevisiae deletion strains, locus YLR384C, strain iki3, hits give low values 1.03 | S. cerevisiae deletion strains, locus YLR418C, strain cdc73, hits give low values 0.961 | S. cerevisiae deletion strains, locus YML016C, strain PPZ1, hits give low values 0.992 | S. cerevisiae deletion strains, locus YML032C, strain rad52, hits give low values 0.954 | S. cerevisiae deletion strains, locus YML120C, strain ndi1, hits give low values 1.02 | S. cerevisiae deletion strains, locus YML124C, strain tub3, hits give low values 0.982 | S. cerevisiae deletion strains, locus YMR058W, strain fet3, hits give low values 1.01 | S. cerevisiae deletion strains, locus YMR078C, strain ctf18, hits give low values 0.958 | S. cerevisiae deletion strains, locus YMR125W, strain sto1, hits give low values 1.06 | S. cerevisiae deletion strains, locus YMR129W, hits give low values 1.01 | S. cerevisiae deletion strains, locus YMR205C, strain PFK2, hits give low values 1.03 | S. cerevisiae deletion strains, locus YMR223W, strain ubp8, hits give low values 0.996 | S. cerevisiae deletion strains, locus YMR231W, strain pep5, hits give low values 1.03 | S. cerevisiae deletion strains, locus YMR263W, strain SAP30, hits give low values 1 | S. cerevisiae deletion strains, locus YMR307W, strain GAS1, hits give low values 0.974 | S. cerevisiae deletion strains, locus YNL067W, strain RPL9B, hits give low values 0.981 | S. cerevisiae deletion strains, locus YNL071W, strain lat1, hits give low values 1.03 | S. cerevisiae deletion strains, locus YNL128W, strain TEP1, hits give low values 0.991 | S. cerevisiae deletion strains, locus YNL153C, strain GIM3, hits give low values 0.992 | S. cerevisiae deletion strains, locus YNL183C, strain NPR1, hits give low values 0.917 | S. cerevisiae deletion strains, locus YNL209W, strain ssb2, hits give low values 1.04 | S. cerevisiae deletion strains, locus YNL233W, strain BNI4, hits give low values 0.977 | S. cerevisiae deletion strains, locus YNL248C, strain rpa49, hits give low values 1.01 | S. cerevisiae deletion strains, locus YNL250W, strain rad50, hits give low values 0.981 | S. cerevisiae deletion strains, locus YNL271C, strain bni1, hits give low values 0.973 | S. cerevisiae deletion strains, locus YNL298W, strain CLA4, hits give low values 0.968 | S. cerevisiae deletion strains, locus YNL307C, strain MCK1, hits give low values 0.99 | S. cerevisiae deletion strains, locus YNL322C, strain KRE1 (second series), hits give low values 1.05 | S. cerevisiae deletion strains, locus YNL322C, strain KRE1, hits give low values 0.998 | S. cerevisiae deletion strains, locus YNR049C, strain mso1, hits give low values 1.03 | S. cerevisiae deletion strains, locus YNR052C, strain pop2, hits give low values 0.982 | S. cerevisiae deletion strains, locus YOL006C, strain TOP1, hits give low values 0.921 | S. cerevisiae deletion strains, locus YOL012C, strain htz1 0.945 | S. cerevisiae deletion strains, locus YOL147C, strain pex11, hits give low values 0.974 | S. cerevisiae deletion strains, locus YOR001W, strain rrp6, hits give low values 1.02 | S. cerevisiae deletion strains, locus YOR061W, strain CKA2, hits give low values 0.97 | S. cerevisiae deletion strains, locus YOR069W, strain VPS5, hits give low values 0.995 | S. cerevisiae deletion strains, locus YOR070C, strain gyp1, hits give low values 1.03 | S. cerevisiae deletion strains, locus YOR080W, strain dia2, hits give low values 1.04 | S. cerevisiae deletion strains, locus YOR083W, strain WHI5, hits give low values 0.979 | S. cerevisiae deletion strains, locus YOR106W, strain vam3, hits give low values 1.04 | S. cerevisiae deletion strains, locus YOR136W, strain idh2, hits give low values 0.98 | S. cerevisiae deletion strains, locus YOR144C, strain elg1, hits give low values 0.962 | S. cerevisiae deletion strains, locus YOR184W, strain ser1, hits give low values 0.97 | S. cerevisiae deletion strains, locus YOR231W, strain MKK1, hits give low values 1.01 | S. cerevisiae deletion strains, locus YOR265W, strain rbl2, hits give low values 1.03 | S. cerevisiae deletion strains, locus YOR270C, strain vph1, hits give low values 1.14 | S. cerevisiae deletion strains, locus YOR290C, strain snf2, hits give low values 1.02 | S. cerevisiae deletion strains, locus YOR316C, strain cot1, hits give low values 0.975 | S. cerevisiae deletion strains, locus YPL051W, strain arl3, hits give low values 1.02 | S. cerevisiae deletion strains, locus YPL055C, strain LGE1, hits give low values 1 | S. cerevisiae deletion strains, locus YPL078C, strain atp4, hits give low values 1.03 | S. cerevisiae deletion strains, locus YPL106C, strain sse1, hits give low values 1.06 | S. cerevisiae deletion strains, locus YPL240C, strain hsp82, hits give low values 1.02 | S. cerevisiae deletion strains, locus YPL241C, strain CIN2, hits give low values 0.994 | S. cerevisiae deletion strains, locus YPL256C, strain CLN2, hits give low values 0.982 | S. cerevisiae deletion strains, locus YPR119W, strain clb2, hits give low values 0.972 | S. cerevisiae deletion strains, locus YPR141C, strain kar3, hits give low values 0.979 | S. cerevisiae deletion strains, locus YPR163C, strain tif3, hits give low values 0.966 | S. cerevisiae deletion strains, locus YPR167C, strain met16, hits give low values 0.976 | S. cerevisiae deletion strains, strain wtn01, hits give low values 0.963 | S. cerevisiae strains, strain wild type, hits give low values 0.994
